hgDAF12 agonist: hgDAF-12 agonism, primary luciferase screen | 1.8% of 370,000 active | HEK293 GAL4-hgDAF12 UAS-luciferase reporter, agonist luminescence; normalized to butyrate control | activation, % at 6.8 µM | AID 687014;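 active = activation above a cutoff set at the mean of all screened compounds plus 3 SD, cut at about 10% in these data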
DAX1 inh-1: blocks DAX1 repression of SF-1 activated StAR promoter. HEK293T StAR-luciferase reporter, SF-1/DAX-1 repression relief. inhibition, % at 6.8 µM. 1.1% of 370,000 active;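 active = inhibition above the mean over all tested compounds plus 3 SD, cut at about 3.6% in these data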;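 also: higher inhibition means more luminescence from relief of DAX-1 repression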
ssDAF-12 act: activates DAF-12 receptor from parasite S. stercoralis; HEK293 ssDAF-12/GRIP1 lit1-tk-luc reporter, luminescence; % of 3 µM dafachronic acid response; activation, % at 6.8 µM; 1% of 370,000 active;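 active = activation above the mean over all tested compounds plus 3 SD, cut at about 0.9% in these data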
hcDAF-12 act: activates DAF-12 receptor from parasite H. contortus; HEK293 hcDAF-12 lit1-tk-luc reporter, luminescence; 0% DMSO, 100% Δ7-dafachronic acid; activation, % at 6.8 µM; 1.4% of 370,000 active;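 active = activation above the mean of all tested compounds plus 3 SD, cut at about 5.5% in these data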
DAX1 inh-2: NR0B1 (DAX1) inhibition; HEK293 Gal4-DAX1 luciferase reporter, luminescence; inhibition, % at 6.75 µM; 0.99% of 340,000 active;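 active = inhibition above the mean over all tested compounds plus 3 SD, cut at about 4.2% in these data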;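 also: inhibition shows as a rise in luminescence from relieved DAX1 repression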
DAX1 conf: NR0B1 (human) inhibition, confirmation; shares compounds with DAX1 inh-1; HEK293T StAR-promoter luciferase reporter, SF-1/DAX-1 repression; inhibition, % at 6.8 µM; 87% of 2,400 active;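 active = inhibition above the average of every tested compound plus 3 SD, cut at about 3.8% in these data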;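 also: active compounds raise luminescence by relieving repression of the StAR reporter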
Target sequence (P51843 whole entry, looked up): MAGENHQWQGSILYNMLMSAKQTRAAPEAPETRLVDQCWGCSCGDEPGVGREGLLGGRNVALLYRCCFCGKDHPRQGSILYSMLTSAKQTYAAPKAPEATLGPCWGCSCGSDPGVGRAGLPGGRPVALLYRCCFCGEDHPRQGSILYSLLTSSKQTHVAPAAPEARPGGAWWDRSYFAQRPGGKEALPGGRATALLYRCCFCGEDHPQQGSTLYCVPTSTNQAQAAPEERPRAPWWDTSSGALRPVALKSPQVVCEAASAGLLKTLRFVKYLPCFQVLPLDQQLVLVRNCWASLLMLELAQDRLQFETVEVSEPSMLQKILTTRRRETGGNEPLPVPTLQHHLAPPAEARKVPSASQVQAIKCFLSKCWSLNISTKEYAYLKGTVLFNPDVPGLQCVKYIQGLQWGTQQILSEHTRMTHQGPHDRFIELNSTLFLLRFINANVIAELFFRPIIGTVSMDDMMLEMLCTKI
SF1 AF2mut Luc: counter-screen for DAX1 inhibitors: nonselective inhibitors with SF-1 AF2 mutant; shares compounds with DAX1 inh-1; HEK293 StAR-luciferase, luminescence; inhibition, % at 6.8 µM; 78% of 2,400 active;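 active = inhibition above the mean of all tested compounds plus 3 SD, cut at about 3% in these data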
Each line names hits and unclear results; the compound was inactive in the other large screens (follow-up assays come after a bar, where shown). Shown are actives, neighbours in structure and some others; about 4.1% of the full set was active somewhere.

C/C(=N/NC(=O)c1ccncc1)c1ccc(NC(=O)c2ccc(Cl)cc2Cl)cc1	DAX1 inh-1 5.3 | DAX1 conf inactive | SF1 AF2mut Luc inactive
CC(C)[C@H](NC(=O)OC(C)(C)C)c1cc(C(=O)N2CCOCC2)c(N)s1	DAX1 inh-1 6.0 (no result: DAX1 inh-2) | DAX1 conf inactive | SF1 AF2mut Luc inactive
c1ccc(CNc2ccc3ccccc3n2)nc1	hgDAF12 agonist 15, DAX1 inh-1 7.9, ssDAF-12 act 1.0, hcDAF-12 act 8.0 | DAX1 conf 12 | SF1 AF2mut Luc 8.2
COC(=O)Nc1nc2ccc(C(=O)c3cccs3)cc2[nH]1	DAX1 inh-1 8.7 | DAX1 conf 48.8 | SF1 AF2mut Luc inactive
C/C(=C/c1c[n+](Cc2ccc3c(c2)OCO3)c(N)[nH]1)Cn1[nH]c(=O)n(-c2ccccc2)c1=O	none (no result: DAX1 inh-2)
CCc1ccc(S(=O)(=O)c2ccc(-n3nc(C)cc3N)cc2)cc1	none
CSc1ccccc1OCc1cc(C(=O)N2CCSCC2)no1	hgDAF12 agonist 12, DAX1 inh-1 5.3 | DAX1 conf 5.4 | SF1 AF2mut Luc 3.4
N#Cc1ccc2sn(-c3ccccc3)c(=O)c2c1	hgDAF12 agonist 11.5, DAX1 inh-1 7.9 | DAX1 conf 5.1 | SF1 AF2mut Luc 3.5
O=C(Nc1ccccc1Cl)NC1CCCCCCC1	DAX1 inh-1 5.2 | DAX1 conf 3.8 | SF1 AF2mut Luc inactive
O=C(/C=C/c1ccco1)N1CCCC(c2ccccc2)C1 (stereo unspecified)	none
CN(C(=O)c1cc2c(cc1Br)OCO2)c1cccc2ccccc12	none
CCOC(=O)Cc1csc(NC(=O)c2ccc(C)o2)n1	none
COc1cc2c(O)c3c(c(-c4ccc5c(c4)OCO5)c2cc1OC)C(=O)OC3	DAX1 inh-1 6.6 | DAX1 conf 15 | SF1 AF2mut Luc inactive
N#CC1=C(O)C(c2ccccc2)n2c1nc(=O)c1ccccc12 (stereo unspecified)	DAX1 inh-2 7.3
COC(=O)C1CN(CCO)CCS(=O)(=O)N1Cc1cn(Cc2ccc(C)cc2)nn1 (stereo unspecified)	none (no result: DAX1 inh-2)
O=C(NNC(=S)Nc1ccccc1Cl)c1ccccc1Cl	DAX1 inh-1 11 | DAX1 conf 11 | SF1 AF2mut Luc 6.7
O=C(CSc1nnc2ccc(-c3cccnc3)nn12)Nc1ccccc1F	none
O=C(CNC(=O)c1ccccc1F)OCc1csc(-c2ccccc2)n1	none
Cc1cc(C)n(CCOc2ccc(Cl)cc2Cl)n1	none
O=C(Nc1ccc2c(c1)OCO2)c1ccccn1	hgDAF12 agonist 11, DAX1 inh-1 8.8 | DAX1 conf 9.9 | SF1 AF2mut Luc 7.1
c1csc(-c2ccc3ccccc3n2)c1	none
O=C(OCCn1c(=S)sc2ccccc21)c1ccccc1	DAX1 inh-1 6.7 | DAX1 conf 9.1 | SF1 AF2mut Luc 7.1
COc1ccc(N2CCN(C(=O)c3cc4c(s3)CCCCC4)CC2)cc1	DAX1 inh-1 4.5 | DAX1 conf inactive | SF1 AF2mut Luc inactive
CN(C)CCNC(=S)Nc1ccc(-c2nc3ccccc3[nH]2)cc1	hgDAF12 agonist 13, DAX1 inh-1 5.0 | DAX1 conf 12 | SF1 AF2mut Luc 8.7
O=C(Nc1ccc(N2CCOCC2)c(Cl)c1)c1c(F)c(F)c(F)c(F)c1F	none
CC(C(=O)N1CCc2ccccc21)N1CCN(S(=O)(=O)c2cccs2)CC1 (stereo unspecified)	none
CC(=O)c1cccc(-c2ccnc3c2CC(C(=O)NCc2ccccc2)O3)c1 (stereo unspecified)	DAX1 inh-1 4.8 (no result: DAX1 inh-2) | DAX1 conf 12 | SF1 AF2mut Luc inactive
CCN(C(=S)Nc1ccccc1F)C1CCCCC1	none
CCn1ncc2c(=O)c(C(=O)c3ccccc3)c[nH]c21	none (no result: DAX1 inh-2)
C=CCN1C(=O)[C@@H](CC(=O)N2CCN(C(=O)OCC)CC2)[C@]2(C(=O)OC)CCCCC=C12	none (no result: DAX1 inh-2)
CCCC(=O)Nc1nc2ccc(NC(=O)c3ccc(Br)o3)cc2s1	none
COC(=O)c1cc2c(c3c4cc(OC)ccc4n(S(=O)(=O)c4ccc(C)cc4)c13)C(=O)N(C)C2	none (no result: DAX1 inh-2)
COc1ccc(NC(=O)NC2CCCCCCC2)cc1	hgDAF12 agonist 13, DAX1 inh-1 12, ssDAF-12 act 0.9, hcDAF-12 act 5.8 | DAX1 conf 10 | SF1 AF2mut Luc 5.8
COc1cc(SC)ccc1C(=O)Nc1ccc(Cl)cn1	hgDAF12 agonist 12, DAX1 inh-1 5.3 | DAX1 conf inactive | SF1 AF2mut Luc inactive
Cn1cc(CNC(=O)c2ccc3nc(Cc4ccccc4F)oc3c2)cn1	none
Cc1ccc2nc(SCC(=O)c3ccccc3)nc(=O)n2c1	hgDAF12 agonist 12, DAX1 inh-1 8.3 | DAX1 conf 9.2 | SF1 AF2mut Luc 5.3
O=C(O)COc1ccccc1/C=N/NC(=O)CSc1nnc(SCc2ccc(Cl)cc2)s1	none
O=C(Nc1nccs1)c1csc([C@H]2C[C@H](O)[C@@H](CO)O2)n1	DAX1 inh-1 4.9 (no result: DAX1 inh-2) | DAX1 conf 5.9 | SF1 AF2mut Luc 3.0
O=C(NCCc1ccccn1)c1ccc2nc(Cc3ccccc3F)oc2c1	DAX1 inh-1 7.0 | DAX1 conf 6.9 | SF1 AF2mut Luc 5.2
CCC(=O)N1CCCC1(C)C(=O)Nc1cc(OC)ccc1OC (stereo unspecified)	none (no result: DAX1 inh-2)
COc1ccc(C(=O)c2c(O)cc(-c3ccc(OC)cc3)oc2=O)cc1	none
Cc1ccc(-c2nc(C=Nc3ccccc3)c(O)o2)cc1	none
C[C@H]1CN(C(=O)OC(C)(C)C)CCN1c1ccc(N2CCS(=O)(=O)CC2)c(C#N)c1	none (no result: DAX1 inh-2)
N/C(CS(=O)(=O)c1ccccc1)=N\OC(=O)c1ccc(F)cc1	DAX1 inh-1 5.9 | DAX1 conf 3.8 | SF1 AF2mut Luc 3.2
CCCCn1nnnc1SCC(=O)N1CCN(C(=O)c2ccco2)CC1	none
Nc1nc2ccccc2n1S(=O)(=O)c1ccccc1	DAX1 inh-1 4.8 (no result: DAX1 inh-2) | DAX1 conf inactive | SF1 AF2mut Luc inactive
COc1ccc(-c2nc(SC(C)C(=O)NC3CC3)n[nH]2)cc1 (stereo unspecified)	DAX1 inh-2 4.5
COc1cccc(NC(=O)NC2CCCCCCC2)c1	DAX1 inh-1 4.8 | DAX1 conf 5.4 | SF1 AF2mut Luc 4.3
Cc1cc(C(=O)Nc2ccc(Cl)c(Cl)c2)n(-c2ccccc2)n1	none (no result: DAX1 inh-2)
Clc1ccc(-c2nc3ccc(Br)cn3c2Cc2ccsc2)cc1	DAX1 inh-1 5.2 (no result: DAX1 inh-2) | DAX1 conf 5.2 | SF1 AF2mut Luc inactive
COc1cc2cnc(CCO[C@H]3CCCCO3)cc2cc1OC	none
COC(=O)c1ccc2c(c1)c(C#Cc1ccccc1)c(-c1ccccc1)n2C	DAX1 inh-1 4.7 | DAX1 conf inactive | SF1 AF2mut Luc inactive

Assay outcomes: PubChem BioAssay, The Scripps Research Institute Molecular Screening Center
